Screening data from PubChem.
TTR transcr act – activators of transthyretin transcription; activation, % at 16.7 µM; 1.3% of 92,000 active; SH-SY5Y TTR promoter Gaussia luciferase, luminescence; 100% = recombinant luciferase protein wells;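 active = activation above the mean of all tested compounds plus 3 SD, cut at about 9.5% in these data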;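 note: cells exposed to compounds for one day before reading; 0% = median of all test compound wells on the plate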
TTR inh HuH7 – HuH7 TTR transcription inhibition, counter-screen; shares compounds with TTR transcr act; HuH7 TTR promoter-Gaussia luciferase reporter, luminescence; inhibition, % at 16.7 µM; 4% of 1,100 active; AID 1117279;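 active = average inhibition above the solvent-only control wells' mean plus 3 SD, cut at about 15% in these data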;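 note: 0% = cells with DMSO only and 100% = cells with inhibitor control FD; inhibitors lower well luminescence so higher value means more inhibition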
TTR up confirm – human TTR transcription activation, confirmation; 1,100 tested, under 10 active; activation, % at 16.7 µM; shares compounds with TTR transcr act; AID 1117280; SHSY5Y TTR promoter Gaussia luciferase, luminescence; 100% = purified Lucia enzyme wells, no cells;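 active = mean activation above a set limit taken from the earlier primary screen, cut at about 11% in these data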;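 note: 0% = DMSO-treated cells and 100% = recombinant Lucia luciferase without cells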
* marks the source's active call; other numbers are inactive results. The entries come from a sample that favours hits as a whole.

CCOC(=O)c1[nH]c2ccc(F)cc2c1NC(=O)Nc1ccccc1OC was read as TTR transcr act 14.9*, TTR inh HuH7 -19.8 and TTR up confirm -0.3.
`COc1ccccc1C(=O)NC(=O)CSc1cccc[n+]1[O-]` gave TTR transcr act -1.0.
`CCOc1ccccc1C=NNc1ccc([N+](=O)[O-])cn1` gave TTR transcr act -1.6.
Cc1cc(=O)n(C(C)Cc2ccccc2)n1C(C)Cc1ccccc1 (stereo unspecified) was read as TTR transcr act 16.7*, TTR inh HuH7 -7.7 and TTR up confirm -0.4.
Screening CC1(C)CC(=O)C=C(c2ccc(CO)cc2)C1=O returned TTR transcr act 0.5.
Screening Cc1cc(C)c2c(=O)[nH]c(SCc3ccccc3C)nc2n1 returned TTR transcr act -1.2.
`CN(C)CCCNC(=O)c1cc(C(=O)C2CCCCC2)c[nH]1` gave TTR transcr act -0.3.
Screening COc1ccc(-c2nc(SCC(=O)NC3CCCC3)c(-c3ccc(OC)cc3)[nH]2)cc1 returned TTR transcr act -0.6.
`COc1cc(C(C)=O)ccc1OCC(O)CN1CCN(S(=O)(=O)c2ccccc2)CC1` (stereo unspecified) gave TTR transcr act 0.5.
Screening N#Cc1c(NC(=O)COC(=O)c2ccc(F)cc2)sc2c1CCC2 returned TTR transcr act -2.2.
COc1ccccc1NNC(=O)C(O)(c1ccccc1OC)c1ccccc1OC was read as TTR transcr act -1.8.
For CN(Cc1cccs1)C(=O)CSc1nc2ccccc2[nH]1 the results were TTR transcr act -1.2.
`O=C(C1CCCCC1)N1C[C@H](n2cc(C3CC3)nn2)[C@@H](O)C[C@@H]1c1ccccc1` gave TTR transcr act 4.8.
COc1ccc(NC(=O)Nc2ccc(Br)c(C)c2)cc1 was read as TTR transcr act -1.4.
Screening COc1cccc(CN2CCNC(=O)C2CC(=O)NC2CCCCCCC2)c1 (stereo unspecified) returned TTR transcr act -2.4.
For CCOCC(=O)NCc1ccc2c(c1)OCO2 the results were TTR transcr act 12.3*, TTR inh HuH7 -12.9 and TTR up confirm -0.1.
`CCCCCCC(=O)Oc1cccc(C2=CC(=O)CC(C)(C)C2=O)c1` gave TTR transcr act 9.7*, TTR inh HuH7 -0.3 and TTR up confirm -0.3.
Screening CC(C)(C)NC(=O)CSc1nnc(-c2ccncc2)n1Cc1ccccc1 returned TTR transcr act -1.1.
`COCC(C)n1c(C)cc(C(=O)CSc2nnnn2C2CCCC2)c1C` (stereo unspecified) gave TTR transcr act 4.5.
For COc1cc(CNCc2ccccn2)ccc1OCc1ccccc1Cl the results were TTR transcr act -1.4.
O=C(CC(=O)c1ccccc1)Nc1cc([N+](=O)[O-])ccc1Cl was read as TTR transcr act 2.7.
CCC(c1nnc(SCC(=O)Nc2ccc(S(N)(=O)=O)cc2)n1Cc1ccccc1)N(C)C (stereo unspecified) was read as TTR transcr act 1.5.
`Cc1ccc(C(=O)Nc2c(N)nc(SCC(=O)Nc3cc(C)on3)[nH]c2=O)cc1` gave TTR transcr act 0.1.
For COC(=O)c1ccc(NC(=O)COc2cccc(-n3cnnn3)c2)cc1 the results were TTR transcr act -2.0.
Screening OCCN(Cc1ccccc1)C(=S)Nc1ccc(F)cc1 returned TTR transcr act 0.1.
`Cc1cccc(NC(=O)Cn2c(O)c(N=NC(=O)c3ccccc3O)c3ccccc32)c1` gave TTR transcr act 0.7.
Screening CC[C@]12c3[nH]c4ccc(Cl)cc4c3CCN1C(=O)[C@@H](CC(=O)NCc1ccco1)C[C@@H]2C(=O)N1CCN(C(=O)c2ccco2)CC1 returned TTR transcr act -0.6.
For O=S(=O)(Nc1cccc2ccccc12)c1cccc2nonc12 the results were TTR transcr act -0.9.
Cc1ccnc2nc(C(=O)Nc3ccc(N4CCOCC4)cc3)nn12 was read as TTR transcr act 0.7.
Screening Clc1cccc(Cl)c1C1Nc2cccc3cccc(c23)N1 returned TTR transcr act -1.5.
`CCOC(=O)C(C)Oc1cccc2c(=O)n(CC(=O)Nc3ccc(OC)cc3)ccc12` (stereo unspecified) gave TTR transcr act 0.3.
`Cc1ccsc1/C=N\NC(=O)c1cc(C(C)(C)C)[nH]n1` gave TTR transcr act -0.9.
COc1cc(C2c3cc4c(cc3OC(NNC(N)=S)C2C)OCO4)cc(OC)c1OC (stereo unspecified) was read as TTR transcr act -2.7.
Screening Cc1ccccc1NC(=O)/C(=C\c1cccs1)NC(=O)c1ccco1 returned TTR transcr act 1.9.
Screening C=CC[C@H](CC(=O)NCCO)C(=O)NCCOC(=O)[C@@H](CC=C)CC(=O)OC(C)(C)C returned TTR transcr act 13.0*, TTR inh HuH7 -8.5 and TTR up confirm 1.4.
`CC(=O)c1cnc2cc(-c3ccc(Cl)cc3)nn2c1C` gave TTR transcr act 12.3*, TTR inh HuH7 13.3 and TTR up confirm -1.2.
O=C(O)CCc1nn2cc(-c3ccccc3)nc2[nH]c1=O was read as TTR transcr act -0.8.
For COc1ccc(N(C(=O)CNC(=O)c2cccs2)C(C(=O)NC2CCCC2)c2ccncc2)cc1 (stereo unspecified) the results were TTR transcr act -1.5.
For C[C@@H]1CN([C@H](C)CO)C(=O)CCCn2nncc2CO[C@H]1CN(C)C(=O)c1cc(-c2ccccc2)on1 the results were TTR transcr act 3.4.
Screening Cn1nnnc1-c1cc(Br)ccc1NC(=O)c1ccccc1 returned TTR transcr act 10.4*, TTR inh HuH7 -0.1 and TTR up confirm -0.7.
Screening O=C(CC1C(=O)NCCN1Cc1ccccc1C(F)(F)F)NC1CCCCCC1 (stereo unspecified) returned TTR transcr act 10.1*, TTR inh HuH7 -7.4 and TTR up confirm 1.7.
O=C(NCc1ccc2c(c1)OCO2)C1CCN(S(=O)(=O)N2CCCCC2)CC1 was read as TTR transcr act 0.3.
Cc1c(C(=O)O)cnc2cc(-c3ccc(Cl)cc3)nn12 was read as TTR transcr act -0.8.
For O=C(CSc1cccc[n+]1[O-])Nc1ccc(Cl)cc1F the results were TTR transcr act 11.1*, TTR inh HuH7 -10.0 and TTR up confirm 0.5.
CCN(CC)S(=O)(=O)c1cc(NS(=O)(=O)c2cccc(C(=O)O)c2)ccc1C was read as TTR transcr act 11.3*, TTR inh HuH7 -9.2 and TTR up confirm 0.4.
COc1ccccc1/C=C/C(=O)Nc1ccc2c(c1)OCCO2 was read as TTR transcr act -2.4.
Cc1cc(C)c(C(N)=O)c(Nc2ccc3c(c2)OCCO3)n1 was read as TTR transcr act 10.3*, TTR inh HuH7 -10.8 and TTR up confirm 0.0.
`O=C(NC1CCCc2ccccc21)C1CCC(CNS(=O)(=O)c2cccc3nsnc23)CC1` (stereo unspecified) gave TTR transcr act -0.9.
Screening CCc1ccc(Nc2nc(C)cc(C)c2C(N)=O)cc1 returned TTR transcr act 0.9.
For O=S(=O)(O)C(c1ccccc1)C1(O)CCCCC1 (stereo unspecified) the results were TTR transcr act 1.1.
`CC(C)(C)C1=Nn2c(nnc2C2CCCCC2)SC1` gave TTR transcr act 1.9.
